According to PubChem BioAssay (NCI):
About 83,000 compounds went through this panel and 20% of them were active in at least one assay; those are over-represented in the sample as a whole.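 Values shown are percent growth following 48 h exposure of cells in 96-well plates to a single concentration of compound; below 10 was considered active.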 Unmarked numbers belong to inactive results. Calls of active or inactive are those of the source.

Each molecule was assayed on HOP-62 NSCLC (assay: NCI-60 one-dose screen, 48 h (100 = growth as untreated, 0 = no growth, -100 = all killed)). Conditions: 10 µM.

SMILES | growth
COc1cc(-c2nc3ccccc3[nH]2)ccc1OCC(=O)N=Nc1c(O)[nH]c2ccccc12 | 99.6%
O=C(OCc1ncc(-c2ccc(C(F)(F)F)cc2)c(NC2CCCCCC2)n1)c1c(F)c(F)c(F)c(F)c1F | 83.5%
COc1cc(C2=Nc3c/c(=C\c4c(O)[nH]c5ccc(Cl)cc45)ccc3=N2)cc(OC)c1OC | -82% (active)
COc1ccc(OC)c([N+](=O)[O-])c1C=O | 78.2%
COc1ccc(-c2nnc(COc3ccc(NC(=O)Nc4cccc(C(F)(F)F)c4)cc3F)o2)cc1 | 67.4%
COc1ccc(C(=O)n2nc(CC(=O)NCc3ccccc3)nc2N)cc1 | 108%
NC1CCC(Nc2nc(NCc3ccc(-c4ccccc4O)nc3)c3ncn(C4CCCC4)c3n2)CC1 (configuration not stated) | -9.04% (active)
COc1ccc(CSc2nc3cc(OC)c(OC)cc3c(=O)n2-c2ccc(OC)cc2OC)cc1 | 101%
CCCCCCN=C(N)CCCCCCCCCCC(N)=NCCCCCC | 18.5%
O=C(COCc1c(-c2ccccc2)no[n+]1[O-])Nc1nc(-c2ccc(Cl)cc2)cs1 | 96.5%
O=[N+]([O-])c1ccc2c(c1)Cc1cc(I)ccc1-2 | 113%
CN(C)CCCN(Cc1ccccc1O)C(=S)Nc1ccc(Cl)cc1 | 108%
CS(=O)(=O)Nc1ccc(Nc2c3ccccc3nc3cc(Cl)ccc23)cc1 | 25%
COc1ccc(/C=C2\CCC3C(CCCC34OCCO4)C2=O)cc1 (configuration not stated) | 99.3%

Each molecule was assayed on NCI-H460 lung in the same assay as above. Conditions: 10 µM.

SMILES | growth
COCCOC(=O)NC(=O)Nc1ccc(C(=O)c2ccc(Cl)cc2)cc1 | 23.3%
Cc1cnc(C=O)c2cccc([N+](=O)[O-])c12 | 106%
COc1ccc(-c2nc(SCC(=O)c3ccc(Br)cc3)[nH]c(=O)c2C#N)cc1 | 108%
COc1cccc2c1C(=O)c1c(O)c3c(c(O)c1C2=O)C[C@@](O)(C(=O)COC(=O)c1ccccc1)C[C@@H]3OC1CC(N)C(O)C(C)O1 (some centres not stated) | -80.9% (active)
Fc1ccc2[nH]c3c(NCCCN4CCOCC4)ncnc3c2c1 | 54%
CC(C)c1[nH]nc2c(NCc3ccc(-c4ccccn4)cc3)nc(SCCN)nc12 | 3.31% (active)
COc1ccc(NC(=O)CCn2cnc3c(cc(-c4ccccc4)n3-c3ccccc3)c2=O)cc1 | 91.8%
CNC(=O)c1cc(Oc2ccc(NC(=O)Nc3ccc(Cl)c(OC4CCCCC4)c3)c(F)c2)ccn1 | 37.9%
CCCCCCCCCCCCCCCCn1cc[n+](C)c1 | -87.9% (active)
O=C1/C(=C/c2cccs2)CCC/C1=C\c1cccs1 | 92.1%
COC(=O)C1(C(=O)OC)C2C(=O)C3C(C21)C3(C(=O)OC(C)(C)C)C(=O)OC(C)(C)C (configuration not stated) | 113%
COc1ccc(Cn2cc3c(c2-c2ccccc2)CC(C)(C)c2cnoc2-3)cc1 | 9.42% (active)
CC(C)C[C@H](NC(=O)Cn1ccc2ccccc2c1=O)B(O)O | 106%
Cc1cc(Nc2cccc(F)c2)nc(NCc2ccccc2)n1 | 6.63% (active)
O=C(/C=C/c1ccc(Cl)cc1)c1ccc(Br)cc1 | 109%
Cc1cc2cc3c(=O)[nH]c(=O)cc-3n(CC(O)C(O)C(O)CO)c2cc1C (configuration not stated) | 101%
N#Cc1cnc2ccc(NCc3cnc[nH]3)cc2c1Nc1ccc(F)c(Cl)c1 | 62.5%
Cn1c(=O)c2[nH]c(C(O)c3ccc(Cl)cc3)nc2n(C)c1=O (configuration not stated) | 100%
Cc1ccc(S(=O)(=O)Nc2cccc3[nH]c(C(F)(F)F)nc23)cc1 | 7.86% (active)

SMILES | growth
CCCCCCCOc1cccc(/C=C2/C(=O)N=C3SCCCN32)c1 | 82%
Cc1ccc(C)c(S(=O)(=O)NC2c3ccccc3Oc3ccccc32)c1 | 105%
Nc1nc2c(nnn2C2CC(O)C(CO)O2)c(=O)[nH]1 (configuration not stated) | 54.3%
Cc1nc2cc(-n3c(-c4ccc(F)cc4)nc4ccccc4c3=O)ccc2n1Cc1ccccc1 | -38.9% (active)
CCN(CCCNC(=O)Cc1cc(=O)oc2cc(N(C)C)ccc12)CCNc1ccnc2cc(Cl)ccc12 | 92.3%
COc1cc(-c2nc3ccccc3[nH]2)ccc1OCC(=O)N=Nc1c(O)[nH]c2ccccc12 | 109%
O=C(OCc1ncc(-c2ccc(C(F)(F)F)cc2)c(NC2CCCCCC2)n1)c1c(F)c(F)c(F)c(F)c1F | 63.5%
COc1cc(C2=Nc3c/c(=C\c4c(O)[nH]c5ccc(Cl)cc45)ccc3=N2)cc(OC)c1OC | 8.64% (active)
COc1ccc(OC)c([N+](=O)[O-])c1C=O | 108%
COc1ccc(-c2nnc(COc3ccc(NC(=O)Nc4cccc(C(F)(F)F)c4)cc3F)o2)cc1 | 39.3%
COc1ccc(C(=O)n2nc(CC(=O)NCc3ccccc3)nc2N)cc1 | 115%
NC1CCC(Nc2nc(NCc3ccc(-c4ccccc4O)nc3)c3ncn(C4CCCC4)c3n2)CC1 (configuration not stated) | -8.3% (active)
COc1ccc(CSc2nc3cc(OC)c(OC)cc3c(=O)n2-c2ccc(OC)cc2OC)cc1 | 90.6%
CCCCCCN=C(N)CCCCCCCCCCC(N)=NCCCCCC | 13.4%
O=C(COCc1c(-c2ccccc2)no[n+]1[O-])Nc1nc(-c2ccc(Cl)cc2)cs1 | 106%
O=[N+]([O-])c1ccc2c(c1)Cc1cc(I)ccc1-2 | 98.4%
CN(C)CCCN(Cc1ccccc1O)C(=S)Nc1ccc(Cl)cc1 | 102%
CS(=O)(=O)Nc1ccc(Nc2c3ccccc3nc3cc(Cl)ccc23)cc1 | 8.44% (active)
COc1ccc(/C=C2\CCC3C(CCCC34OCCO4)C2=O)cc1 (configuration not stated) | 105%
